Not all results are given here.
aSyn 5UTR act = Activators working through SNCA 5'UTR binding (MLPCN); alpha-synuclein 5'UTR reporter, activators screen; activity score, % (tested at 7.5 µM), hits read low; actives 7.1% (n = 300,000); AID 1814; in the data active means activity score below about -60%
A number is an active result; – = inactive.

SMILES | aSyn 5UTR act
NC1=NN=C(c2ccc3c(c2)OCCO3)CS1 | –
Nc1ccc(-c2nc3cc([N+](=O)[O-])ccc3o2)cc1 | -146
CCOC(=O)c1ccc(N/C=C2/CCCC(C)C2=O)cc1 (stereo not drawn) | -152.8
O=C(NNc1c(F)c(F)cc(F)c1F)c1cc2ccccc2oc1=O | -121.7
O=C(NCCc1ccccc1F)C(=O)Nc1nccs1 | -122.1
CC(=O)c1cc2c(=O)c3ccccc3oc2nc1C | -116
CCOc1ccc(-c2ccc(SCC(=O)N3CCN(c4ccccc4)CC3)nn2)cc1 | -69
Cc1cc(C)c2c(CCl)cc(=O)oc2c1 | –
Oc1[nH]c2ccccc2c1C=Nc1ccccc1 | -130
O=C(Oc1ccc(/C=N/NC(=O)c2ccccn2)cc1)c1cccc(F)c1 | -116
COc1cccc(NC(=O)CC(=O)c2ccccc2)c1 | -111
CN(C)Cc1c(O)ccc2cc(-c3nc4ccccc4n3C)c(=O)oc12 | -70
CCn1c(-c2cccnc2Cl)nc2cc(Cl)c(Cl)cc21 | -118.7
O=S(=O)(c1ccc(Cl)cc1)N1CCC(c2nc3ccccc3[nH]2)CC1 | –
Cc1ccc(-n2nnnc2SCC(=O)Nc2sc(C)c(C)c2C#N)cc1C | -71
CCOC(=O)c1sc(NC(=O)c2sccc2C)cc1C | -82
CNC(=O)c1cccnc1Nc1cccc(C(F)(F)F)c1 | -148
COCC1CCN(C(=O)c2cc(COc3ccc(OC)c4ccccc34)on2)C1 (stereo not drawn) | -183.7
O=c1c2sccc2nc(SCc2cc(=O)n3cc(Br)ccc3n2)n1Cc1ccccn1 | -90
CCCC(=O)Nc1ccc(C(=O)/C=C/c2ccc(SC)cc2)cc1 | -70
Cc1ccc(N=Nc2ccc(O)c(/C=N\NC(=O)c3ccc(N)cc3)c2)cc1C | –
O=C(Nc1ccc(-c2nc3ccccc3o2)cc1)c1ccc2c(c1)OCO2 | -66
Cc1ccc2cc3cc(C(=O)NC4CC4)oc3nc2c1 | -133.6
c1ccc(-n2ncc3c(NCc4cccnc4)ncnc32)cc1 | -114.3
COC(=O)c1ccccc1NC(=O)c1cc2ccccc2o1 | -78.9
SMILES | aSyn 5UTR act
CCOC(=O)c1cc2c(s1)-c1c(C)cccc1OC2 | -164
CS(=O)(=O)c1nc(-c2ccccc2)cc(C(F)(F)F)n1 | -111
CCOc1ccc(/C=N/NC(=O)Nc2ccccc2)cc1 | -120
CC1CCN(c2ccc(-c3ccc(NC(=O)C(F)(F)F)cc3)nn2)CC1 | –
Nc1nc(CSc2ccccn2)nc(Nc2ccccc2)n1 | -85
COc1ccc(/C=C/C(=O)c2c(C)nc3ccccn23)cc1 | -307.6
Brc1ccc(Sc2cnc3ccccc3n2)cc1 | -77
Clc1ccc(/C=N/Nc2nnc(Cl)c3ccccc23)cc1 | -164.8
Nc1nc2c(s1)CCc1c-2cnn1-c1ccccc1 | -80
CN(CC(=O)Nc1ccccc1Br)C(=O)c1cc2c(s1)CCCCC2 | -121
O=C1NCCc2c1[nH]c1ccc([N+](=O)[O-])cc21 | –
CC(=O)Nc1ccc(SCC(=O)c2cc(C)n(C)c2C)cc1 | -68.9
CC(=O)c1ccc(Nc2ccc([N+](=O)[O-])c3nonc23)cc1 | -104
COC(=O)/C(=C/Nc1cccc2ccccc12)[N+](=O)[O-] | -68
CCCCCOc1ccc(CN2CCOCC2)cc1Cl | -154.2
CC(=O)Nc1ccc(C(=O)Cn2nnc3ccccc3c2=O)cc1 | -66
C(=N\Nc1nc2ccccc2[nH]1)/c1cccc2cccnc12 | –
CCOc1cc(/C=C2\COc3ccccc3C2=O)cc(Br)c1OCC(=O)N(C)C | -121
Cc1cccnc1NC(=S)Nc1ccc(Cl)c(Cl)c1 | -142
COC(=O)c1oc2ccccc2c1N | -63
COc1ccccc1NC(=O)C1=C(C)NC(=O)NC1c1ccccc1[N+](=O)[O-] (stereo not drawn) | -98
O=C(Nc1nc2c(F)cccc2s1)c1ccco1 | -121.0
N/C(=N\OC(=O)c1ccc2c(c1)OCO2)c1ccc([N+](=O)[O-])cc1 | -128.4
COc1ccc(-c2nsc(SCC(=O)Nc3ccc4c(c3)OCO4)n2)cc1 | -109
CCOC(=O)c1ccc(NC(=O)C2CCCN(c3cnccn3)C2)cc1 (stereo not drawn) | -88
SMILES | aSyn 5UTR act
CN(C(=O)c1ccc(-c2ccccc2)cc1)C1CCCCC1 | -127
C/C(=N\Nc1ccc(F)cc1F)c1ccc(Br)s1 | -81.0
COCc1nc2oc3ccccc3c(=O)c2cc1C(=O)OC | -89
CC(C)[C@H](NC(=O)c1cccc(S(=O)(=O)N2CCOCC2)c1)C(=O)Nc1nc2ccccc2s1 | -72
COc1ccc(C2=NN(C(=O)COc3ncnc4ccccc34)C(c3ccco3)C2)cc1 (stereo not drawn) | –
CCCc1ccc(C(=O)O/N=C(\N)c2ccccn2)cc1 | –
CC(C)c1ccc(N2C=Nc3ccc(C(C)C)cc3C2)cc1 | -63
